Measured values reported in ChEMBL document CHEMBL3988442, “University of Dundee, Small-Polar-MMV Screening Library” (2021).

Each molecule was assayed against T1, Aspartate--tRNA(Asp/Asn) ligase (Mycobacterium tuberculosis (strain ATCC 25618 / H37Rv)) (UniProt P9WFW3) (assay: Assay for Asp RNA synthetase-1 from Mycobacterium tuberculosis). Details: 30 µM.
T1 sequence (whole entry): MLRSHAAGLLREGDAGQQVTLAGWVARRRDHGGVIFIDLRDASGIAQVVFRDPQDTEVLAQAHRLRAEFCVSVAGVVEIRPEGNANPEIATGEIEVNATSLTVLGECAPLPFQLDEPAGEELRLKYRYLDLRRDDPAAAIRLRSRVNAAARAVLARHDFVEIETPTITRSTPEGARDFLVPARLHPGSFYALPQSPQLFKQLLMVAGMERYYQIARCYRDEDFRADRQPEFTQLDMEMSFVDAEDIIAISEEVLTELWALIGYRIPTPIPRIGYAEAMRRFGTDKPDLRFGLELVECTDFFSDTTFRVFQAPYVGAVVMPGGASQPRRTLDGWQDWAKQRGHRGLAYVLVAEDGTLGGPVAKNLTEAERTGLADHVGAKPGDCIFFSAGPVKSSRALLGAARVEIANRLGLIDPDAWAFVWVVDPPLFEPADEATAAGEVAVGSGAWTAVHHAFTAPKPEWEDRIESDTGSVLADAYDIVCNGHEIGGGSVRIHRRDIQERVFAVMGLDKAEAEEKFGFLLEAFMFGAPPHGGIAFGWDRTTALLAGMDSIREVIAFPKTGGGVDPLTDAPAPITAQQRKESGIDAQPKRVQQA
Format: functional
Design: scale not given: direction of the effect not stated beside the values

Structure (SMILES) | Percent Effect [%]
CCn1cc(N2Cc3nc(N)ncc3C2=O)cn1 | -7.32
c1ccc(-c2nc(CN3CCCC(Cn4cncn4)C3)co2)cc1 (stereo unspecified) | 0.247
Cc1nc(CN(C)C2CCN(Cc3ccc4c(c3)OCCO4)C2)no1 (stereo unspecified) | -4.04
OCCn1cc(CN2CCN(CCOc3ccccc3F)CC2)cn1 | -0.699
CC(C)CN1CCC2(C=C(C(=O)N3CCCC3)c3ccccc32)CC1 | 0.582
Cc1cc(C[C@@H]2COC[C@@H]2NC(=O)Cn2c(=O)oc3ccccc32)on1 | -0.0288
COc1cc(CN(C(=O)Nc2cccnc2OC)C2CC2)ccc1O | -2.28
CC(C)CNC(=O)Nc1ccc(CN2CCOC2=O)cc1 | 1.75
COc1cccc2c1OCC(NC(=O)NCc1cccs1)C2 (stereo unspecified) | 1.53
Cc1cnc(CN(C)C2CCN(CC(=O)Nc3c(C)n[nH]c3C)C2)o1 (stereo unspecified) | -2.74
CCOc1ncccc1NC(=O)c1cc2c(s1)CCC2 | -3.51
CCS(=O)(=O)N1CCc2c(cccc2NC(=O)NCCOC)C1 | 5.42
CCn1ncc2c1C(COC)CN(Cc1ccsc1)C2 (stereo unspecified) | -1.74
O=C(Nc1nccs1)NC1CCN(Cc2ccccc2)C1 (stereo unspecified) | -1.92
CCc1nc(CN(C)C2CCN(CCn3cc(C#N)cn3)C2)no1 (stereo unspecified) | 9.06
CC(C)Oc1ncc(C(=O)N2CCC(NC(=O)C3CC3)CC2)cc1Cl | -4.56
CCc1ccccc1NC(=O)N1CCn2cnc(COC)c2C1 | -3.09
COc1cccc(OCCNCc2c(C)nn(C)c2N(C)C)c1 | -1.97
Cc1cc(C)n(CC2CN(CC(=O)NC3CCCC3)CCO2)n1 (stereo unspecified) | 0.91
CCC(NC(=O)C1CCN(S(C)(=O)=O)CC1)c1ccc(OC)c(C)c1 (stereo unspecified) | -5.17
O=C(Cn1ccc2sccc2c1=O)NCc1ccc2c(c1)OCO2 | 0.0437

The molecules below were run against Shiga toxin 2 (Escherichia coli O157:H7) (UniProt P09385+P09386) (assay: E. coli 0.157:H7 Shiga Toxin SOP - stx2 screening assay). Details: 30 µM.
Format: functional
Design: scale not given: direction of the effect not stated beside the values

Structure (SMILES) | Percent Effect [%]
CN(C)CCNC(=O)c1cc(-c2cnc(N3CCCC3)nc2)cn1C | -17.7
CC(C)c1n[nH]c(C2CN(C(=O)c3cccc4cn[nH]c34)CCO2)n1 (stereo unspecified) | 9.23
CCSCCC(=O)NS(=O)(=O)c1ccc2c(c1)OCCO2 | -25.1
Cc1sc(NC(=O)CN(C)S(C)(=O)=O)c(C#N)c1C | -4.6
O=C(Cn1nc2c(cc1=O)CCCC2)N[C@@H](Cc1ccccc1)C(=O)O | -48
O=C(c1cccc(CNCC2CNc3ccnn3C2)c1)N1CCCC1 (stereo unspecified) | -3.83
CC(C)c1cc(NC(=O)CN2CCC(N3CCCCC3)CC2)on1 | -28.7
COc1ncc(NC(=O)Nc2cc(C)ccc2OC)cn1 | -28.6
O=C(NCc1cccs1)[C@H]1CC[C@@H]2[C@@H](CCN2c2ncccn2)O1 | -3.66
CNc1cc(C2CCCN2Cc2ccccc2OCC(=O)O)ccn1 (stereo unspecified) | 4.73
O=C1N(c2cccc(Cl)c2)Cc2nc(=O)n(Cc3cccc(F)c3)n21 | -11.3
O=S1(=O)COCCN1Cc1ccc(Cl)c(F)c1 | -5.38
CC(CNC(=O)Nc1cn[nH]c1)N1CCc2ccccc2C1 (stereo unspecified) | 21.5
Cn1cnnc1C1CCCN(C(=O)NCCNc2ccccn2)C1 (stereo unspecified) | 19
COc1ccc(Br)c(C(=O)N2CCC(c3n[nH]c(C4CC4)n3)CC2)c1 | -39.5
CC(=O)Nc1cccc(C(=O)Nc2cnc3n2CCCC3)c1 | -9.23
CCOc1ccnc(N2CCN(C(=O)c3cccc(C#N)c3)CC2)n1 | 40.5
CC(=O)N1CCN(C(=O)CCOc2ccc(C(C)C)cc2)CC1 | 38.9
O=C(c1ccc[nH]1)N1C[C@H]2CC[C@@H]1CN(c1ncccn1)C2 | -5.71
CCn1cc(N2Cc3nc(N)ncc3C2=O)cn1 | -36.6

Structure (SMILES) | Percent Effect [%]
c1ccc(-c2nc(CN3CCCC(Cn4cncn4)C3)co2)cc1 (stereo unspecified) | -67.5
Cc1nc(CN(C)C2CCN(Cc3ccc4c(c3)OCCO4)C2)no1 (stereo unspecified) | 5.87
OCCn1cc(CN2CCN(CCOc3ccccc3F)CC2)cn1 | 24.4
CC(C)CN1CCC2(C=C(C(=O)N3CCCC3)c3ccccc32)CC1 | -8.02
Cc1cc(C[C@@H]2COC[C@@H]2NC(=O)Cn2c(=O)oc3ccccc32)on1 | -25.4
COc1cc(CN(C(=O)Nc2cccnc2OC)C2CC2)ccc1O | 11.9
CC(C)CNC(=O)Nc1ccc(CN2CCOC2=O)cc1 | -53.2
COc1cccc2c1OCC(NC(=O)NCc1cccs1)C2 (stereo unspecified) | 3.63
Cc1cnc(CN(C)C2CCN(CC(=O)Nc3c(C)n[nH]c3C)C2)o1 (stereo unspecified) | -14.3
CCOc1ncccc1NC(=O)c1cc2c(s1)CCC2 | 1.91
CCS(=O)(=O)N1CCc2c(cccc2NC(=O)NCCOC)C1 | 6.78
CCn1ncc2c1C(COC)CN(Cc1ccsc1)C2 (stereo unspecified) | -2.67
O=C(Nc1nccs1)NC1CCN(Cc2ccccc2)C1 (stereo unspecified) | -17.1
CCc1nc(CN(C)C2CCN(CCn3cc(C#N)cn3)C2)no1 (stereo unspecified) | 9.46
CC(C)Oc1ncc(C(=O)N2CCC(NC(=O)C3CC3)CC2)cc1Cl | -46.9
CCc1ccccc1NC(=O)N1CCn2cnc(COC)c2C1 | 6.27
COc1cccc(OCCNCc2c(C)nn(C)c2N(C)C)c1 | 19.6
Cc1cc(C)n(CC2CN(CC(=O)NC3CCCC3)CCO2)n1 (stereo unspecified) | 13.3
CCC(NC(=O)C1CCN(S(C)(=O)=O)CC1)c1ccc(OC)c(C)c1 (stereo unspecified) | -11.6
O=C(Cn1ccc2sccc2c1=O)NCc1ccc2c(c1)OCO2 | -8.21
